# High-throughput results: PubChem, National Center for Advancing Translational Sciences (NCATS)
# Compounds with a hit are over-represented: about 1.2% of the library has one in this group of screens.
# KCNH2 WT inh: KCNH2 (human, wildtype) channel inhibition. U2OS, BacMam KCNH2, thallium flux FluxOr; hits give low values. activity change, % at 1.84 µM. 340,000 tested, 0.37% active. AID 720551;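 active = maximum activity change below -70%; inconclusive = maximum activity change between -70% and -50%; inactive = maximum activity change above -50%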; note: % is set by controls: 0 for no effect and ±100 for the full control effect
#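 U2OS cells transduced with wild-type KCNH2 virus are loaded with FluxOr dye for 45 min, and thallium flux is measured in kinetic reads before and after stimulation buffer. Rate constants are normalized to DMSO controls.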
# TRPV1 agonist: activates the human vanilloid receptor TRPV1; Q8NER1; TRPV1-expressing cells, Fluo-8 calcium influx, agonist mode; activation, % at 8.33 µM; 320,000 tested, 0.19% active; AID 540275; in the data active = activation above about 80%; inconclusive = between about 30% and that limit; note: 0% is about no effect
#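 TRPV1-expressing cells were cultured overnight at 35.5C and loaded with Fluo-8 calcium dye for 40 to 90 min at room temperature. After a 10 s baseline, compound was added and calcium influx was read kinetically for 3 min (ex 480/em 520 nm).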
# KCNH2 3.1 inh: KCNH2 3.1 (human) potassium channel inhibition | U2OS KCNH2 3.1, thallium flux FluxOr; hits give low values | activity change, % (tested at about 1.8 µM) | 340,000 tested, 0.95% active;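 active = maximum activity change below -70%; inconclusive = maximum activity change from -70% to -50%; inactive = maximum activity change above -50%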;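 note: thallium influx rate constant from kinetic fluorescence after stimulation buffer; % is set by controls: 0 for no effect and ±100 for the full control effect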
#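 Channel expression came from 3.1 mutant virus (1.77 x 10^8 /mL) applied to suspended U2OS cells for 4 h. Flux was tracked with FluxOr dye plus Red40 quencher, and kinetic rate constants normalized to controls.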
# TRPV1 PAM: human TRPV1 potentiation; Q8NER1; TRPV1-expressing cells, Fluo-8 calcium influx, capsaicin EC20 potentiation; potentiation, % at 8.33 µM; 320,000 tested, 0.02% active; in the data active = potentiation above about 80%; inconclusive = between about 30% and that limit; note: 0% is about no effect
#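 Fluo-8 calcium influx in TRPV1-expressing cells, kinetic read (ex 480/em 520 nm). Compound added and read 3 min for agonist activity, followed by capsaicin at EC20 final and 2 min further read for enhancement.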
# An asterisk follows results filed as active; i = inactive; ? = inconclusive; nt = no result shown.
SMILES,KCNH2 WT inh,TRPV1 agonist,KCNH2 3.1 inh,TRPV1 PAM
CN(C)c1ccc(/C=C/C(=O)c2cccnc2)cc1,-21,85*,-10,-4
N=c1n(CC(=O)c2ccc([N+](=O)[O-])cc2)c2ccccc2n1Cc1ccc(Cl)cc1,0,-6,7,15
CCOC(=O)N1CCN(Cc2nc(N)nc(Nc3ccc(Oc4ccccc4)cc3)n2)CC1,-32,-2,-89*,19
CCOc1ccc(NC(=O)CN2CCN(CC(=O)Nc3ccc(F)c(F)c3)CC2)cc1,-117*,4,-93*,4
OC1(c2ccc(Br)cc2)CCN(Cc2cccc(Br)c2)CC1,26,2,-76*,-9
COc1ccc(NC(=O)N(C)C[C@@H]2OCc3cnnn3CCCC(=O)N([C@@H](C)CO)C[C@H]2C)c(OC)c1,0,nt,6,nt
COc1ccc(NC(=O)CN2CCN(c3ccccn3)CC2)cc1Cl,3,13,-1,25
COc1ccc(N2CCN(c3ncnc4scc(-c5ccc(F)cc5)c34)CC2)cc1,1,-3,9,-29
COc1ccc(S(=O)(=O)N(C)C[C@H]2Oc3ncc(Br)cc3C(=O)N([C@@H](C)CO)C[C@@H]2C)cc1,-9,nt,11,nt
Cc1ccc(CNC(=O)CC2(CC3=NS(=O)(=O)c4ccccc4N3)CCCC2)cc1,8,?,-85*,-8
Cc1ccc(/C=C(\NC(=O)c2ccc(C)cc2)C(=O)NCCCn2ccnc2)cc1,-94*,-1,-95*,11
COc1cc(OC)c(OC)cc1CCC(C)NCCC(c1ccccc1)c1ccccc1 (stereo unspecified),?,5,-92*,19
O=c1c2c3c(sc2ncn1/N=C/c1ccncc1)CCCC3,-25,12,-1,-8
Brc1ccc(-c2nc3c4ccccc4ccn3c2Cc2ccccc2)cc1,-5,nt,-6,nt
CCCc1nn2c(=O)cc(CSCC(=O)Nc3ccccc3OC)nc2s1,-8,0,-4,0
COc1nc(Nc2ccccc2F)nc(OC)n1,0,2,14,-3
O=c1cc(N2CCCCC2)c(-c2ccccc2)nn1Cc1ccc(Cl)cc1,-8,?,-95*,-3
C=CCN(C(=O)CSc1nc2ccsc2c(=O)n1Cc1ccccn1)c1ccccc1,-9,-4,-91*,8
CCc1ccc(Nc2ccc3nonc3c2[N+](=O)[O-])cc1,-134*,nt,-159*,nt
COc1ccc(CN2CCC(C(=O)c3ccc(F)cc3)CC2)cc1,-7,21,-73*,-17
OCCNCc1ccc(OCc2ccc(Cl)cc2Cl)cc1,15,2,-84*,6
CCOC(=O)c1cc2c(ccn2C)n1Cc1ccccc1C,-27,17,-8,-5
COc1cccc(NC(=O)CN2C(=O)CSc3nc(C)cc(C)c32)c1,-4,-2,-7,2
CCN(C[C@H]1N[C@@](C)(C(=O)OC)[C@H]2C(=O)N(C)C(=O)[C@@H]12)C(=O)COc1ccccc1,-218*,nt,3,nt
CN(CC1CCCN(CCc2ccc(Cl)cc2)C1)C(=O)C(=O)c1ccco1 (stereo unspecified),-23,0,-89*,-6
SMILES,KCNH2 WT inh,TRPV1 agonist,KCNH2 3.1 inh,TRPV1 PAM
Cc1ccc(NC(=O)c2cc(S(=O)(=O)N3CCOCC3)cs2)cc1,-16,81*,-6,-9
O=C(CSc1nc2ccccc2c(=O)n1CCCN1CCOCC1)Nc1ccc(Br)cc1,3,nt,?,nt
COC(=O)c1cc(OC)c(OC)cc1NC(=O)CN1CCOCC1,-236*,-1,5,-4
CC(=O)Nc1sc(C)c(C)c1C(=O)OCC(=O)Nc1ccc(S(N)(=O)=O)cc1,11,nt,15,nt
Cc1cccc2c1-c1sc(C(=O)Nc3ccccc3N3CCN(C)CC3)cc1CO2,-17,10,-71*,24
FC(F)Oc1ccc(NC(=S)NNc2ccnc3cc(Cl)ccc23)cc1,?,5,-81*,-8
CCOc1cc(S(=O)(=O)N2CCN(Cc3ccccc3)CC2)ccc1Br,-10,2,-82*,-4
O=C(N/N=C\c1ccccc1)c1ccccc1-n1cccc1,0,-2,-12,3
CCC(CO)Oc1cc(NC(=O)c2ccccc2[N+](=O)[O-])c2ncn(C(C)C)c2c1 (stereo unspecified),-18,nt,-1,nt
C=CCn1c(SCc2c(C)noc2C)nc2sc3c(c2c1=O)CCCC3,-7,?,-1,-13
Cc1noc(C)c1NC(=O)Nc1cccc2c1O[C@H](CN(C)C(=O)NC(C)C)[C@@H](C)CN([C@H](C)CO)C2=O,-6,nt,14,nt
COc1ccc(/C=N\Nc2ncc(F)c(N3CCOCC3)n2)cc1OC,2,13,-4,-10
CN(C)c1ccc(NC(=O)c2cccc([N+](=O)[O-])c2)c2ccccc12,-8,83*,25,-12
O=C(NCCCn1ccnc1)/C(=C/c1ccc(F)cc1)NC(=O)c1ccccc1,-9,2,-116*,4
C[C@H](CO)N1C[C@H](C)[C@@H](CN(C)Cc2ccccc2)Oc2c(NC(=O)c3ccncc3)cccc2C1=O,10,nt,6,nt
COc1nc(NCCO)nc(Nc2ccccc2F)n1,-7,-3,-4,110*
OC(CNC1CCCC1)COc1ccc(-c2ccccc2)cc1 (stereo unspecified),-6,-3,-71*,-7
c1ccc2c(c1)oc1c(NCCN3CCOCC3)ncnc12,0,6,-24,1
CCOC(=S)SCC(=O)N1CCc2ccccc2C1C1C(=O)CC(C)(C)CC1=O (stereo unspecified),8,1,-9,22
Cc1ccc(N2CC(O)CSC2=Nc2ccccc2)cc1 (stereo unspecified),-5,nt,6,nt
CCOC(=O)N1CCN(Cc2nc(N)nc(Nc3ccc(OCC)cc3)n2)CC1,0,-3,-86*,7
CCc1cccc(CC)c1NC(=O)C(NS(=O)(=O)c1cccs1)c1ccccc1 (stereo unspecified),-8,3,-3,-7
Cc1nn(C)c(C)c1CNC(=O)c1cc2n(n1)C(C(F)(F)F)CC(c1cccs1)N2 (stereo unspecified),2,2,-2,-2
CCOC(=O)C1(CCc2ccccc2)CCN(Cc2c(O)cccc2OC)CC1,-4,5,6,4
Cc1nc2n[nH]c(N)c2nc1C,1,nt,2,nt
SMILES,KCNH2 WT inh,TRPV1 agonist,KCNH2 3.1 inh,TRPV1 PAM
CCOc1ccc(N(CC(=O)NCc2ccc(OC)cc2)S(C)(=O)=O)cc1,0,5,-77*,-7
CC1=NN(CCc2ccccn2)C(=O)CC1,3,nt,0,nt
Cc1cc(C)nc(SCNC(=O)c2ccc(Cl)cc2)n1,-9,13,-101*,-19
COc1ccc(-c2[nH]ncc2CNCc2cc(C)n(C)n2)c(F)c1,0,0,1,?
OC1(c2ccc(Cl)cc2)CCN(Cc2cn[nH]c2-c2ccc(F)cc2)CC1,-6,1,-88*,-6
Cc1occc1-c1nnc(SCC(=O)O)n1-c1ccccc1,-4,1,0,1
COc1ccc(-n2cnc(=S)[nH]c2=S)cc1,-4,nt,19,nt
CCOc1ccc(NC(=O)CN(C)C(=O)c2cccc(S(=O)(=O)N3CCN(C)CC3)c2)cc1OCC,2,nt,5,nt
